The text below walks through data of PubChem BioAssay AID1159580 (chemical genetic matrix, 2015).

About 2,000 (36%) of roughly 5,500 compounds were called active. Roughly 18% stayed inconclusive and do not appear here. Some of the results follow. A number with no mark means an inactive call. Rule as the data show it: active = normalized growth mostly below about 0.91 (no sharp cut-off); inconclusive = no clear call, values can overlap the other calls; inactive = mostly above about 0.92.

The assay is described as follows: chemical genetic growth profiling, strain panel (AID 1159580).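 Also: tested at 20 µM; growth read once vehicle control cultures reached saturation at 30 °C; 1 = growth at the plate median or of vehicle wells; lower values mean less growth of the strain.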 As to conditions: growth OD.
[1] abbreviates: S. cerevisiae deletion strains, locus YDR150W, strain NUM1, active compounds read low.
The mark [2] stands for this setting: S. cerevisiae deletion strains, locus YMR263W, strain SAP30, active compounds read low.
Where [3] appears, read: S. cerevisiae deletion strains, locus YMR307W, strain GAS1, active compounds read low.
[4] abbreviates: S. cerevisiae deletion strains, locus YNL322C, strain KRE1, active compounds read low.
[5] abbreviates: S. cerevisiae deletion strains, locus YAL013W, strain DEP1, active compounds read low.
[6] abbreviates: S. cerevisiae deletion strains, locus YBR229C, strain ROT2, active compounds read low.
Where [7] appears, read: S. cerevisiae deletion strains, locus YCL061C, strain MRC1, active compounds read low.
The mark [8] stands for this setting: S. cerevisiae deletion strains, locus YDL101C, strain DUN1, active compounds read low.
The mark [9] stands for this setting: S. cerevisiae deletion strains, locus YEL061C, strain CIN8, active compounds read low.
Where [10] appears, read: S. cerevisiae deletion strains, locus YGR078C, strain PAC10, active compounds read low.
[11] abbreviates: S. cerevisiae deletion strains, locus YHR030C, strain SLT2, active compounds read low.
[12] abbreviates: S. cerevisiae deletion strains, locus YHR087W, strain rtc3, active compounds read low.
The mark [13] stands for this setting: S. cerevisiae deletion strains, locus YJR043C, strain POL32, active compounds read low.
[14] abbreviates: S. cerevisiae deletion strains, locus YJR075W, strain HOC1, active compounds read low.
Where [15] appears, read: S. cerevisiae deletion strains, locus YKL190W, strain CNB1, active compounds read low.
Setting [16] is: S. cerevisiae deletion strains, locus YLR039C, strain RIC1, active compounds read low.
The mark [17] stands for this setting: S. cerevisiae deletion strains, locus YLR058C, strain SHM2 (second series), active compounds read low.
The mark [18] stands for this setting: S. cerevisiae deletion strains, locus YLR085C, strain ARP6, active compounds read low.
[19] abbreviates: S. cerevisiae deletion strains, locus YLR262C, strain YPT6, active compounds read low.
Setting [20] is: S. cerevisiae deletion strains, locus YML094W, strain GIM5, active compounds read low.
Setting [21] is: S. cerevisiae deletion strains, locus YMR219W, strain ESC1, active compounds read low.
Where [22] appears, read: S. cerevisiae deletion strains, locus YNL153C, strain GIM3, active compounds read low.
The mark [23] stands for this setting: S. cerevisiae deletion strains, locus YNL298W, strain CLA4 (second series), active compounds read low.
Setting [24] is: S. cerevisiae deletion strains, locus YNR030W, strain Alg12, active compounds read low.
[25] abbreviates: S. cerevisiae deletion strains, locus YOL006C, strain TOP1, active compounds read low.
Where [26] appears, read: S. cerevisiae deletion strains, locus YPL055C, strain LGE1, active compounds read low.
The mark [27] stands for this setting: S. cerevisiae deletion strains, locus YPL241C, strain CIN2, active compounds read low.
Setting [28] is: S. cerevisiae deletion strains, locus YPR135W, strain CTF4, active compounds read low.
Setting [29] is: S. cerevisiae strains, strain wild type, active compounds read low.
Setting [30] is: S. cerevisiae deletion strains, locus YGR229C, strain SMI1, active compounds read low.

`CC(C)(C)c1cc(/C=C(\C#N)C(N)=S)cc(C(C)(C)C)c1O`: the normalized growth is, setting by setting: (S. cerevisiae deletion strains, locus YAL040C, strain CLN3, active compounds read low) 0.912; (S. cerevisiae deletion strains, locus YCL061C, strain MRC1 (second series), active compounds read low) 1.01; under setting [1], 1; (S. cerevisiae deletion strains, locus YDR363W, strain ESC2, active compounds read low) 1.04; (S. cerevisiae deletion strains, locus YER002W, strain NOP16, active compounds read low) 0.997; under setting [2], 1.01. Further, the normalized growth under setting [3] is 1.01; the normalized growth (S. cerevisiae deletion strains, locus YNL175C, strain NOP13, active compounds read low) is 1.02; the normalized growth (S. cerevisiae deletion strains, locus YNL197C, strain WHI3, active compounds read low) is 0.913; the normalized growth (S. cerevisiae deletion strains, locus YNL224C, strain SQS1, active compounds read low) is 0.929; the normalized growth under setting [4] is 1.02; the normalized growth (S. cerevisiae deletion strains, locus YOR083W, strain WHI5 (second series), active compounds read low) is 0.832 (active).

Take `O=C1c2ccccc2C(=O)N1CNc1ccc(N2CCOCC2)cc1`: the normalized growth is, setting by setting: under setting [5], 1; under setting [6], 1; under setting [7], 0.999; under setting [8], 1.01; under setting [1], 0.901; under setting [9], 0.986. The normalized growth was 1 under setting [10]; 0.976 under setting [11]; 1.02 under setting [12]; 1 under setting [13]; 1.01 under setting [14]; 0.994 under setting [15]. Also, the normalized growth by setting is: under setting [16], 1.02; under setting [17], 0.997; under setting [18], 0.977; under setting [19], 1.01; under setting [20], 1.02; under setting [21], 1. Also, the normalized growth was 0.993 under setting [2]; 1.01 under setting [3]; 1.01 under setting [22]; 1.02 under setting [23]; 0.977 under setting [4]; 0.994 under setting [24]. The normalized growth under setting [25] is 0.997; the normalized growth under setting [26] was 0.861; the normalized growth under setting [27] was 1.01; the normalized growth under setting [28] is 1.09; the normalized growth under setting [29] was 1.02.

On to `OC[C@H]1O[C@H](O[C@]2(CCl)O[C@H](CCl)[C@@H](O)[C@@H]2O)[C@H](O)[C@@H](O)[C@H]1Cl`, for which the normalized growth was 1.04 under setting [11]; 0.979 (S. cerevisiae deletion strains, locus YHR079C, strain IRE1, active compounds read low); 0.996 (S. cerevisiae deletion strains, locus YJL095W, strain BCK1, active compounds read low); 0.952 (S. cerevisiae deletion strains, locus YJR066W, strain TOR1, active compounds read low); 0.977 (S. cerevisiae deletion strains, locus YLR113W, strain HOG1, active compounds read low); 0.895 (S. cerevisiae deletion strains, locus YNL183C, strain NPR1, active compounds read low). In addition, the normalized growth runs as follows: (S. cerevisiae deletion strains, locus YOR231W, strain MKK1, active compounds read low) 0.972; (S. cerevisiae deletion strains, locus YPL256C, strain CLN2, active compounds read low) 0.984.

Take `C=C1SC(Nc2cccc(C(F)(F)F)c2)=NC12CCCCC2`: the normalized growth is 0.999 under setting [5]; 1.01 under setting [6]; 1.01 under setting [8]; 1.03 (S. cerevisiae deletion strains, locus YDL134C, strain PPH21, active compounds read low); 0.987 under setting [1]; 1.01 under setting [9]. Besides, the normalized growth under setting [10] was 0.986; the normalized growth under setting [30] was 0.999; the normalized growth under setting [11] is 0.955; the normalized growth under setting [12] was 0.99; the normalized growth under setting [13] is 1.01; the normalized growth under setting [14] is 0.995. For the same compound, the normalized growth is, setting by setting: under setting [16], 0.958; under setting [17], 0.987; under setting [18], 1.03; under setting [19], 0.971; under setting [20], 1.02; under setting [21], 0.999. The normalized growth was 0.982 under setting [2]; 0.937 under setting [3]; 0.973 under setting [22]; 0.985 under setting [23]; 1.01 under setting [4]; 1.01 under setting [24]. Besides, the normalized growth by setting is: under setting [26], 0.995; under setting [27], 1.01; under setting [28], 0.904; under setting [29], 1.

`FC(F)(F)c1ccc(Cl)c(NC(=S)NN=C2CCCCCC2)c1`: the normalized growth under setting [5] was 0.989; the normalized growth under setting [6] is 0.977; the normalized growth under setting [7] was 1.01; the normalized growth under setting [8] was 1.07; the normalized growth under setting [1] is 1.04; the normalized growth under setting [9] is 0.89 (active). In addition, the normalized growth was 0.996 under setting [10]; 0.948 under setting [30]; 0.924 under setting [11]; 0.956 under setting [12]; 1.03 under setting [13]; 1.02 under setting [14]. In addition, the normalized growth under setting [15] was 0.891 (active); the normalized growth under setting [16] was 0.783 (active); the normalized growth under setting [17] was 0.99; the normalized growth under setting [18] is 0.741 (active); the normalized growth under setting [19] was 0.883; the normalized growth under setting [20] is 0.912. Also, the normalized growth reads like this: under setting [21], 0.984; under setting [2], 0.996; under setting [22], 1.02; under setting [23], 0.813 (active); under setting [4], 0.989; under setting [24], 0.895. The normalized growth was 0.61 (active) under setting [25], 0.949 under setting [26], 0.969 under setting [27] and 1 under setting [28].
